Active and inactive are the calls of the source. Unless noted, how the calls were made is not given here.
Experiments:
[1] = system: Wnt5a (protein binding on small-molecule microarray); assay: small molecules binding Wnt5a protein – biophysical, small-molecule microarray, 635/667 nm fluorescence, primary screen (AID 1142); details: 635 nm fluorescence, higher = more signal;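 further: fluorescence read at 667 nm with signal to noise per printed feature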
[2] = ATP-based viability of Huh7 replicon cells – cell-based, CellTiter-Glo luminescence, basal, 48 h, cytotoxicity control for HCV replication inhibitor project, primary screen (AID 1143); details: higher = more signal, called active from +8 up or from −8 down;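 further: Huh7 hepatoma cells carrying a hepatitis C replication reporter with no stimulus; test concentration not given here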
[3] = Pseudomonas biofilm growth suppression – PAO1 strain, BacTiter-Glo luminescence, LB-PBS, primary screen (AID 1144); details: P. aeruginosa PAO1 biofilm, 12 h, higher = more signal
[4] = basal CRE-LacZ reporter activity in PC12 – cell-based, unstimulated, primary screen (AID 1145); details: no forskolin, luminescence, 4.5 h, higher = more signal, called active from +8 up or from −8 down
[5] = forskolin-driven CRE-LacZ activity in PC12 – cell-based, CRE-LacZ reporter, forskolin-stimulated, primary screen (AID 1146); details: luminescence, 4.5 h, higher = more signal, called active from +8 up or from −8 down;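 further: PC12 cells with 6xCRE LacZ reporter stimulated by forskolin 10 µM; beta-galactosidase reporter signal reflecting CREB driven transcription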
[6] = target: Streptavidin (Streptomyces avidinii) (UniProt P22629); assay: compounds binding control protein streptavidin – biophysical, small-molecule microarray, 635/667 nm fluorescence, artefact control for SMM compound annotation, primary screen (AID 1147); details: higher = more signal;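 further: signal reflects streptavidin binding to arrayed compounds as a control protein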
Streptavidin (Streptomyces avidinii), sequence (P22629 whole entry, looked up): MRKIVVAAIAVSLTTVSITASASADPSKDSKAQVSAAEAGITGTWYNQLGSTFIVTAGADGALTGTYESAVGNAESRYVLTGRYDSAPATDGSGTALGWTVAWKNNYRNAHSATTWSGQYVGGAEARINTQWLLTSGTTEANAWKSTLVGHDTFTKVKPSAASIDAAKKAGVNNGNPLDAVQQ

[7] = probe aInhba binding on compound microarray – biochemical, small-molecule microarray, 635/667 nm fluorescence, primary screen (AID 1148); details: higher = more signal;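 further: score merges 667nm spot fluorescence with signal-to-noise for antibody binding to printed compounds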
Torsin-1A (Homo sapiens) [8] = target: Torsin-1A (Homo sapiens) (UniProt O14656); assay: TOR1A wild-type binding on microarray – cell lysate, small-molecule microarray, lysate, 635/667 nm, primary screen (AID 1149); details: COS7 hTOR1A-WT lysate, 635 nm fluorescence, higher = more signal
Torsin-1A (Homo sapiens), sequence (O14656 whole entry, looked up): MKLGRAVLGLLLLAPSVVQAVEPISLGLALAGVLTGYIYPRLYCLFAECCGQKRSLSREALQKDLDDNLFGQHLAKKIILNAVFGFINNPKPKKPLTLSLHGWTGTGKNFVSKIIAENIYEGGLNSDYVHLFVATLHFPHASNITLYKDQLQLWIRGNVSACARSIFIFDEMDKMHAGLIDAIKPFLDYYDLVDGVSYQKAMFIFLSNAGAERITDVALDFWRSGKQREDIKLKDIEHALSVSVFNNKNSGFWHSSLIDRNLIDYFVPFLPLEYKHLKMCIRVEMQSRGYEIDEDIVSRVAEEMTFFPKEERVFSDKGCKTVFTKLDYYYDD

Torsin-1A (Homo sapiens) [9] = target: Torsin-1A (Homo sapiens) (UniProt O14656); assay: torsin A mutant lysate binding on microarrays – cell lysate, small-molecule microarray, COS7 lysate, 635/667 nm fluorescence, primary screen (AID 1150); details: COS7 hTOR1A mutant lysate, 635 nm fluorescence, higher = more signal;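 further: score pools 667 nm emission and signal to noise measuring lysate protein binding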
[10] = system: Sonic hedgehog protein (Shh); assay: Sonic hedgehog microarray binding compounds – biochemical, small-molecule microarray, 635/667 nm fluorescence, primary screen (AID 1151); details: 635 nm fluorescence, higher = more signal;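 further: Shh protein binding to compounds spotted on small-molecule microarray slides; score combines spot fluorescence intensity with signal-to-noise across triplicate slides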
[11] = optical density shifts of acrAB sulA E. coli – strain DRC41, OD650, 48 h, E. coli filamentation inducer project, primary screen (AID 1152); details: higher = more signal, called active from +8 up or from −8 down;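 further: E. coli MC1000 strain DRC41 lacking acrAB efflux pump and sulA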
[12] = probe aLefty1 binding on compound microarray – biochemical, small-molecule microarray, 635/667 nm fluorescence, primary screen (AID 1153); details: higher = more signal;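 further: score merges spot fluorescence with signal-to-noise ratio from the scanned slide images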
[13] = plasmodial surface anion channel blockers, osmotic lysis – cell-based, P. falciparum Indochina, OD700, 1 h, primary screen (AID 1154); details: P. falciparum Indochina infected RBC osmotic lysis, higher = more signal, called active from +8 up or from −8 down
[14] = plasmodial surface anion channel blockers, osmotic lysis – cell-based, P. falciparum Indochina, OD700, 2 h, primary screen (AID 1155);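 further: lysis reports solute entry through the parasite surface anion channel PSAC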; details: P. falciparum Indochina infected erythrocytes, higher = more signal, called active from +8 up or from −8 down
[15] = changes in parasitized red cell lysis, either direction – P. falciparum Indochina, OD700, 3 h, PSAC antagonist project, primary screen (AID 1156); details: P. falciparum-infected erythrocytes, osmotic lysis, higher = more signal, called active from +8 up or from −8 down
[16] = plasmodial surface anion channel blockers, osmotic lysis – cell-based, P. falciparum Indochina, OD700, 18 h, primary screen (AID 1157); details: P. falciparum Indochina infected erythrocytes, osmotic lysis OD700, 18 h; higher = more signal, called active from +8 up or from −8 down
[17] = S6 kinase pathway phospho-S6 level changes – cell-based, A549, cytoblot, luminescence, serum-stimulated, primary screen (AID 1158); details: 5 h, higher = more signal;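 further: serum-stimulated A549 lung adenocarcinoma cells; signal is phosphorylated S6 detected by cytoblot immunostaining with HRP secondary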
[18] = target: NADPH oxidase 2 (Homo sapiens) (UniProt P04839); assay: compounds shifting NOX2 Amplex Red fluorescence – cell-based, HEK293-NOX2, PMA-stimulated, NOX inhibitor project, primary screen (AID 1159); details: 45 min, higher = more signal, called active from +8 up or from −8 down; further: test concentration not given here
NADPH oxidase 2 (Homo sapiens), sequence (P04839 whole entry, looked up): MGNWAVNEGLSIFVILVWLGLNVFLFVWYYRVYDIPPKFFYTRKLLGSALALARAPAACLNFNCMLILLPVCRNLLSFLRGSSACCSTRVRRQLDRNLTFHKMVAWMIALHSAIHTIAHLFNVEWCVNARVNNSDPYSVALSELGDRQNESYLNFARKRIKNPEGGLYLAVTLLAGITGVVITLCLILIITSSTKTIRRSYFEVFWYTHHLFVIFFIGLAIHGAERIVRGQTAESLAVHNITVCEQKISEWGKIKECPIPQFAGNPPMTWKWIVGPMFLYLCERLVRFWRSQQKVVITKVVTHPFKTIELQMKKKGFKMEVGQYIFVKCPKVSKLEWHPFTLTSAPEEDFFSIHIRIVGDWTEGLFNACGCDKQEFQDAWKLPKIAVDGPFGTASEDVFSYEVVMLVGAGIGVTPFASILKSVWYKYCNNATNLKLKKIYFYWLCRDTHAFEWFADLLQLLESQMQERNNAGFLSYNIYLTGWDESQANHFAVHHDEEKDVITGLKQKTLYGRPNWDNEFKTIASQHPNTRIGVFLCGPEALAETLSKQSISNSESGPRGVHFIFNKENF

[19] = target: NADPH oxidase 4 (Homo sapiens) (UniProt Q9NPH5); assay: compounds shifting NOX4 Amplex Red fluorescence – cell-based, HEK293-NOX4, tetracycline-induced, NOX inhibitor project, primary screen (AID 1160); details: HEK293-NOX4, Amplex Red H2O2 fluorescence, 45 min; higher = more signal, called active from +8 up or from −8 down
NADPH oxidase 4 (Homo sapiens), sequence (Q9NPH5 whole entry, looked up): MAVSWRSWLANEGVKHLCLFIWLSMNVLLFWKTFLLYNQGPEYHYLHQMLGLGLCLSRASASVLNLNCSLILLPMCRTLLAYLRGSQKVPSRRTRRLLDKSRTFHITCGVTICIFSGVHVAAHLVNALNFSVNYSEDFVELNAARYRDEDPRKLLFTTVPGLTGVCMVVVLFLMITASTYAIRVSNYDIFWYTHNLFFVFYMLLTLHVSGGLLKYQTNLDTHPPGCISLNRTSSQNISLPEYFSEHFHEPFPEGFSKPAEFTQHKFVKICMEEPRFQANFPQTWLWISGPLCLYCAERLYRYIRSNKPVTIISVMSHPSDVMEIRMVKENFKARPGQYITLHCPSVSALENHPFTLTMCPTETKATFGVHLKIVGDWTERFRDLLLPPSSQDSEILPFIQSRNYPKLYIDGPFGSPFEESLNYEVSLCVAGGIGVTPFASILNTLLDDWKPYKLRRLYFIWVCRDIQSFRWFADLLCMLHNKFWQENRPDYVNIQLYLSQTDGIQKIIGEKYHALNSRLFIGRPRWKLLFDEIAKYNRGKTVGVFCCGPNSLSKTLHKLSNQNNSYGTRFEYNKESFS

[20] = target: NADPH oxidase 5 (Homo sapiens) (UniProt Q96PH1); assay: compounds shifting NOX5 Amplex Red fluorescence – cell-based, HEK293-NOX5, NOX inhibitor project, primary screen (AID 1161); details: HEK293-NOX5, ionomycin, 45 min, higher = more signal
NADPH oxidase 5 (Homo sapiens), sequence (Q96PH1 whole entry, looked up): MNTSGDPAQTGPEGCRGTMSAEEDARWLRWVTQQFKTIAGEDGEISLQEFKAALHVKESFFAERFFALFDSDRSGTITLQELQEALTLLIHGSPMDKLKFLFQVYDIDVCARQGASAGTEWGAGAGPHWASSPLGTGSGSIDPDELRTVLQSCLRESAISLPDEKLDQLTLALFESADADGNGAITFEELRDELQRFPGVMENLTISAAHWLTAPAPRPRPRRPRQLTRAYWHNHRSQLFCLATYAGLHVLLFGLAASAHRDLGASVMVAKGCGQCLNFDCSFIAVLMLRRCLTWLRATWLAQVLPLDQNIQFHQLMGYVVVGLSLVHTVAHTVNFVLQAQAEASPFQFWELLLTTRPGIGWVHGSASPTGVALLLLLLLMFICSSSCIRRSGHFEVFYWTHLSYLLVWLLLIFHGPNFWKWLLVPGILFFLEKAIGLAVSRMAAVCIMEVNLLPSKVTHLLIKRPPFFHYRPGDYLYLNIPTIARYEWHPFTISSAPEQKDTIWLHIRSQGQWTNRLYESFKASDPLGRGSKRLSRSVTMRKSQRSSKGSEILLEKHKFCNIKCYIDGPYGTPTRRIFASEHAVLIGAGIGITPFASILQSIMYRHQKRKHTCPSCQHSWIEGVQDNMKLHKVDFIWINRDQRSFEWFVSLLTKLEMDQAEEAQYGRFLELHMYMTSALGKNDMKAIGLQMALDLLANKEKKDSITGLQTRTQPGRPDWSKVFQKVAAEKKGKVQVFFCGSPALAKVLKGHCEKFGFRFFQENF

Row | Compound | composite z-score [1] | z-score [2] | z-score [3] | z-score [4] | z-score [5] | composite z-score [6] | composite z-score [7] | composite z-score (Torsin-1A (Homo sapiens) [8]) | composite z-score (Torsin-1A (Homo sapiens) [9]) | composite z-score [10] | z-score [11] | composite z-score [12] | z-score [13] | z-score [14] | z-score [15] | z-score [16] | z-score [17] | z-score [18] | z-score [19] | z-score [20]
1 | COC(=O)[C@@]1(Cc2ccc(OC)cc2)[C@H]2c3cc(C(=O)N(C)C)n(C[C@H](O)CO)c3C[C@H]2CN1C(=O)c1ccccc1 | 0.533 | -2.58 (inactive) | -0.0273 (inactive) | 0.39 (inactive) | 1.33 (inactive) | 1.41 | 0.116 | 0.219 | 1.16 | -0.753 | -1.99 (inactive) | 0.523 | 5.61 (inactive) | 0.936 (inactive) | 1.98 (inactive) | 1.23 (inactive) | -0.364 | 0.452 (inactive) | -0.281 (inactive) | -0.527
2 | Cc1ccc(S[C@]2(C(=O)O)CC(=O)N(C3Cc4ccccc4C3)[C@@H]2c2ccc(CO)cc2)cc1 | -0.127 | 0.121 (inactive) | 0.0572 (inactive) | 0.001 (inactive) | 0.629 (inactive) | -0.395 | 0.0018 | 0.794 | 0.431 | -0.3 | -0.0458 (inactive) | 0.212 | 3.54 (inactive) | -0.273 (inactive) | 0.385 (inactive) | -0.333 (inactive) | -0.401 | -0.0451 (inactive) | -0.498 (inactive) | 1.58
3 | CCOC(=O)C1=C[C@@H](c2ccccc2)N(S(=O)(=O)c2ccc(C)cc2)[C@H]1c1ccccc1Cl | 0.387 | -3.97 (inactive) | 0.533 (inactive) | -0.312 (inactive) | 0.343 (inactive) | 1.6 | -0.0221 | 0.888 | 0.273 | 0.844 | -1.18 (inactive) | 0.138 | 1.35 (inactive) | 1.16 (inactive) | -0.0415 (inactive) | 0.805 (inactive) | -0.48 | 0.574 (inactive) | 0.138 (inactive) | 0.405
4 | [N-]=[N+]=Nc1ccccc1C[C@]1(C(=O)N2CCOCC2)N=C(c2ccc(OCCCO)cc2)O[C@H]1c1ccccc1 | 1.01 | -3.57 (inactive) | 0.567 (inactive) | 0.204 (inactive) | -0.0807 (inactive) | 0.65 | -0.0279 | 1.14 | 0.272 | 0.276 | 1.61 (inactive) | -0.007 | 20.5 (active) | 4.95 (inactive) | 2.84 (inactive) | 1.43 (inactive) | 0.251 | 0.265 (inactive) | 0.719 (inactive) | -1.47
5 | C=C(C(=O)CC[C@@H](OC(C)=O)c1ccc(CO)o1)C(C)C | 0.911 | 1.18 (inactive) | -0.947 (inactive) | 0.275 (inactive) | 2.17 (inactive) | 0.0155 | -0.0427 | -0.427 | -0.0059 | 1.91 | -0.167 (inactive) | -0.007 | 1.21 (inactive) | 0.0112 (inactive) | 0.493 (inactive) | -0.0113 (inactive) | -0.0282 | -0.354 (inactive) | 0.261 (inactive) | 0.483
6 | CC(C)[Si](C#C[Si](C(C)C)(C(C)C)C(C)C)(O[C@H](C)c1cn([C@H](CO)Cc2ccccc2)nn1)C(C)C | -0.0305 | -0.43 (inactive) | -1.52 (inactive) | -0.463 (inactive) | -0.531 (inactive) | 0.291 | -0.234 | 0.238 | 0.144 | 0.341 | 2.09 (inactive) | -0.212 | 0.532 (inactive) | 0.655 (inactive) | -0.116 (inactive) | 0.359 (inactive) | 0.479 | -1.96 (inactive) | 0.188 (inactive) | 0.0884
7 | CC(C)[Si](C#CCCCC#N)(O[C@H](c1ccccc1)c1cn([C@H](CO)Cc2ccccc2)nn1)C(C)C | -0.187 | -0.248 (inactive) | -0.747 (inactive) | -0.463 (inactive) | 1.01 (inactive) | 1.18 | -0.108 | 0.531 | 0.477 | 0.774 | 1.72 (inactive) | -0.187 | 1.31 (inactive) | 0.4 (inactive) | -0.138 (inactive) | 0.0616 (inactive) | -0.013 | -0.777 (inactive) | 0.789 (inactive) | 0.317
8 | CC(=O)NCCCC[C@@H]1NC(=O)[C@@H]2C[C@H](C(=O)NCCCC[N+](C)(C)C)[C@H](c3ccc(O)cc3)N2C1=O | 0.522 | -2.24 (inactive) | -0.279 (inactive) | -0.122 (inactive) | -0.528 (inactive) | -0.146 | 0.242 | 0.804 | 0.547 | 2.24 | -0.003 (inactive) | 0.389 | 0.369 (inactive) | -1.08 (inactive) | 0.267 (inactive) | -2.27 (inactive) | 1.34 | -3.26 (inactive) | -2.25 (inactive) | -4.41
